Sampled rows, rich in hits. Any-hit rate of the full collection: about 2.8%.
PglD inh: PglD (C. jejuni) enzyme inhibition | AID 602405 | purified PglD enzyme, DTNB colorimetric CoA detection | 360,000 compounds, 0.098% hits | inhibition, % at 12.5 µM; in the data active means inhibition above about 16%, passing the limit was not always enough
FGF22 binding: binders of recombinant human FGF22 by thermal shift | activity (Tm shift, normalised), % at 9.99 µM | Q9HCT0 | SYPRO orange fluorescence; percent of sucrose octasulfate shift, DMSO zero | 340,000 compounds, 1.5% hits;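 active means mean Tm shift, scaled 0 neutral to 100 positive control, at about 1.3% or above, every replicate too, limit read from the data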
SIRT5 block: sirtuin-5 (human) deacylase inhibition; Purified SirT5, succinyl-peptide AMC, trypsin-coupled fluorescence; inhibition, % at 15 µM; 330,000 compounds, 1.1% hits; AID 652115; in the data active means inhibition above about 15%
PvdQ inh: blocks Pseudomonas aeruginosa PvdQ acylase activity; 340,000 compounds, 0.063% hits; AID 488965; inhibition, % at 10 µM; purified PvdQ acylase, fluorescence plate reader; in the data active means inhibition above about 30%, passing the limit was not always enough
CDK5 inh: blocks human CDK5/p35 kinase activity; Q00535+Q15078; Recombinant CDK5/p35, ADP-Glo luminescence, 60 min; inhibition, % at 10 µM; 330,000 compounds, 0.01% hits;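 active means highest replicate inhibition of at least 50% and at least 75% of replicates reaching 50%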
Target sequence (Q00535 whole entry, looked up): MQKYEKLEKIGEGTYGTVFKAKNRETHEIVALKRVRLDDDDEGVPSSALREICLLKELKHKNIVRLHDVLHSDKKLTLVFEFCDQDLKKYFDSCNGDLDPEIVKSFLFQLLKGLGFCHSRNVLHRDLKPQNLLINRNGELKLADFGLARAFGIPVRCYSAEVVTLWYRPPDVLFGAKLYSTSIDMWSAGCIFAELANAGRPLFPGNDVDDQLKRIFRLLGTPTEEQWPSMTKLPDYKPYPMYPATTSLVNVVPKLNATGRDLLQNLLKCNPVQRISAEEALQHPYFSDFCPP
Target sequence (Q15078 whole entry, looked up): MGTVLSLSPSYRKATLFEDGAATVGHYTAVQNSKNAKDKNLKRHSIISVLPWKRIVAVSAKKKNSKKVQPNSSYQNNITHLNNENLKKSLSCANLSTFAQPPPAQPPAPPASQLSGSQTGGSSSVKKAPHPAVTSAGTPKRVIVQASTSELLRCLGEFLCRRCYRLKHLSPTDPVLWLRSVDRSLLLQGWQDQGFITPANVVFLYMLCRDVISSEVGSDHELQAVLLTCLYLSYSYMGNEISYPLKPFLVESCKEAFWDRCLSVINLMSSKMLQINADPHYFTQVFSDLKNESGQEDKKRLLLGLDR
dFosB act: activators of mouse delta FosB homodimer | P13346 | purified delta FosB, TAMRA-CDK5 oligo fluorescence polarization; percent of positive-control signal above neutral wells | activation, % at 25 µM | 340,000 compounds, 0.99% hits;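 active means mean activation above about 17%, with every replicate also reaching it, limit read from the data, passing the limit was not always enough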
Of the large screens only hits and unclear results are named; the others gave an inactive call; ! = not confirmed by another sample.

COc1ccc(S(=O)(=O)N(C)C[C@H]2OCCCC[C@H](C)Oc3ccc(NS(=O)(=O)c4ccc(C)cc4)cc3C(=O)N([C@H](C)CO)C[C@@H]2C)cc1	SIRT5 block 22.9 (no result: PvdQ inh, CDK5 inh, dFosB act)
COc1cc2ccccc2cc1C(=O)OCC(=O)NC1CCS(=O)(=O)C1 (configuration not stated)	FGF22 binding 43.0 (no result: PglD inh)
CCCNC(=O)Nc1ccc2c(c1)OC[C@@H](C)N(Cc1ccccn1)C[C@H](C)[C@@H](OC)CN(C)C2=O	none (no result: PvdQ inh, CDK5 inh, dFosB act)
COC(=O)CN1C(=S)N(c2ccc(F)cc2)C(=O)C1CC(=O)Nc1ccc(OC)cc1 (configuration not stated)	none
O=C(CCS(=O)(=O)c1ccc(Br)cc1)NCCc1ccccc1	none
O=C(c1cn[nH]c1)N1CCc2c([nH]c3ccccc23)C1c1c(F)cccc1Cl (configuration not stated)	FGF22 binding 44 (no result: PglD inh)
Cn1c(=O)[nH]c(=O)c2c1nc(SCC(=O)Nc1ccccc1)n2Cc1ccccc1	dFosB act 54
CO[C@@H]1CN(C)C(=O)c2ccc(NC(=O)C3CC3)cc2OC[C@@H](C)N(C(=O)c2cnccn2)C[C@@H]1C	none (no result: PglD inh, PvdQ inh, CDK5 inh, dFosB act)
Cc1cccc(-c2ccc([C@@H]3[C@@H](CO)N4C(=O)CN(S(=O)(=O)c5cccc(F)c5)C[C@@H]34)cc2)c1	SIRT5 block 20.4 (no result: PglD inh, PvdQ inh, CDK5 inh, dFosB act)
Cc1noc(C)c1S(=O)(=O)Nc1ccc2c(c1)C(=O)N([C@H](C)CO)C[C@H](C)[C@H](CN(C)Cc1ccc(C(F)(F)F)cc1)OCCCC[C@H](C)O2	none (no result: PvdQ inh, CDK5 inh, dFosB act)
COc1ccc2c3c(n(C)c2c1)[C@@H](CO)N(CC1CC1)CC31CCN(C(=O)c2ccc(F)cc2)CC1	none (no result: PglD inh, PvdQ inh, CDK5 inh, dFosB act)
Cn1c(-c2ccccc2)c(C(=O)CCl)c2ccccc21	FGF22 binding 44 (no result: PglD inh)
COc1ccc(NC(=O)CN(C)C(=O)c2cn(-c3ccccc3)nc2-c2cccs2)cc1	none
CO[C@@H](C(=O)N(C)C[C@H]1OCc2ccccc2-c2c(n(C)c3ccccc23)C(=O)N([C@H](C)CO)C[C@H]1C)c1ccccc1	none (no result: PvdQ inh, CDK5 inh, dFosB act)
CO[C@@H]1CN(C)C(=O)c2cc(NC(=O)C3CC3)ccc2OC[C@@H](C)N(Cc2nccs2)C[C@H]1C	none (no result: PvdQ inh, CDK5 inh, dFosB act)
Cn1c(-c2ccc(F)cc2)cnc1SCC(=O)Nc1ccccc1	none (no result: PglD inh)
Cc1sc2nc(CN3CCOCC3)nc(N3CCN(S(=O)(=O)c4ccccc4)CC3)c2c1C	none
Cc1ccc(-c2nc(C)c(C(=O)O)s2)cc1	FGF22 binding 43.4 (no result: PglD inh)
CC(C)(C)Cc1nnc(NC(=O)CCc2ccccc2)s1	none
O=C(O)C1C2CCC1C(O)C2 (configuration not stated)	FGF22 binding 43 (no result: PglD inh, SIRT5 block, PvdQ inh, CDK5 inh, dFosB act)
O=C(CC1CC1)Nc1ccc2c(c1)[C@@H]1C[C@@H](CC(=O)N3CCOCC3)O[C@@H](CO)[C@@H]1O2	none (no result: SIRT5 block, PvdQ inh, CDK5 inh, dFosB act)
Cc1nonc1C(=O)N/N=C/c1ccc(O)c(O)c1	none (no result: FGF22 binding, SIRT5 block)
C[C@@H]1CN([C@H](C)CO)C(=O)c2cc(NC(=O)NC3CCCCC3)ccc2O[C@@H](C)CCCCO[C@@H]1CN(C)S(=O)(=O)c1cccs1	none (no result: PvdQ inh, CDK5 inh, dFosB act)
O=C(CN1C(=O)CC(c2ccccc2)Sc2ccccc21)NCC1CCCO1 (configuration not stated)	FGF22 binding 43.2
COc1ccccc1S(=O)(=O)N(C)C[C@@H]1Oc2cc(C#CCC(C)C)ccc2S(=O)(=O)N([C@H](C)CO)C[C@@H]1C	SIRT5 block 23! (no result: PvdQ inh, CDK5 inh, dFosB act)
Cc1ccccc1-c1nc(CS(=O)(=O)CC(=O)NCCCN2CCCC2)c(C)o1	SIRT5 block 17
O=C(Cc1ccncc1)Nc1ccc2c(c1)[C@@H]1C[C@@H](CC(=O)N3CCCCC3)O[C@H](CO)[C@@H]1O2	none (no result: FGF22 binding, PvdQ inh, CDK5 inh, dFosB act)
CCCN(CCC)CCN1CCN(C(=O)[C@H](CCc2ccccc2)NC(=O)[C@H]2O[C@@H](n3cnc4c(N)ncnc43)[C@H](O)[C@@H]2O)CC1	SIRT5 block 29 (no result: PglD inh, PvdQ inh, CDK5 inh, dFosB act)
CN(C)CC/C=C1\c2ccccc2Sc2ccc(Cl)cc21	none
CC1CN(CCOc2ccccc2-c2ccccc2)CC(C)O1 (configuration not stated)	SIRT5 block 31
Cc1ccc(-c2ccc3c(c2)O[C@H](CN(C)C(=O)CN(C)C)[C@H](C)CN([C@H](C)CO)S3(=O)=O)cc1	none (no result: PvdQ inh, CDK5 inh, dFosB act)
CN(c1ccc(-c2csc(NC(=O)CCCc3nc4ccccc4c(=O)[nH]3)n2)cc1)S(C)(=O)=O	FGF22 binding 44.0 (no result: SIRT5 block, PvdQ inh, CDK5 inh, dFosB act)
Cc1ccc(Nc2nc(N)nc(-c3oc4ccccc4c3C)n2)cc1	dFosB act 76 (no result: PglD inh, FGF22 binding, SIRT5 block)
Cc1ccc(S(=O)(=O)NCCCCCC(=O)Nc2c(C)n(C)n(-c3ccccc3)c2=O)cc1	FGF22 binding 43
COc1ccc(OC)c(S(=O)(=O)NCC2CCCO2)c1 (configuration not stated)	none (no result: FGF22 binding, SIRT5 block)
O=C(c1ccncc1)N1C[C@H]2[C@@H](c3ccccc31)[C@@H](CO)N2C(=O)Nc1ccc(F)cc1	none (no result: PvdQ inh, CDK5 inh, dFosB act)
CN1CCC(=NNC(=O)C(=O)Nc2ccccc2F)CC1	FGF22 binding 43
Cc1noc(C)c1NC(=O)N(C)C[C@@H]1OCCCC[C@H](C)Oc2ccc(NS(=O)(=O)c3ccc(F)cc3)cc2C(=O)N([C@@H](C)CO)C[C@@H]1C	none (no result: PvdQ inh, CDK5 inh, dFosB act)
COc1ccccc1NC(=O)CN1CCOCC1	none
O=c1c(Cc2ccc(F)cc2)c(O)ccn1CCc1cnc[nH]1	FGF22 binding 43.4 (no result: PglD inh)
O=C(C[C@H]1CC[C@H](NC(=O)C2CC2)[C@H](CO)O1)NCc1ccncc1	none (no result: PvdQ inh, CDK5 inh, dFosB act)
CCCCNC(=O)c1onc(CSc2ccc(Cl)cc2)c1C(=O)NCCCC	FGF22 binding 35.1
Cc1noc(C)c1S(=O)(=O)Nc1ccc2c(c1)C(=O)N([C@H](C)CO)C[C@H](C)[C@@H](CN(C)Cc1ccc(C(F)(F)F)cc1)OCCCC[C@H](C)O2	SIRT5 block 25.1 (no result: PvdQ inh, CDK5 inh, dFosB act)
Cc1ccc(NC(=O)C(OC(=O)c2ccc(F)cc2)c2ccccc2)cc1Cl (configuration not stated)	none
COCc1nc2sc3c(c2c(=O)[nH]1)CCCC3	none (no result: PglD inh, FGF22 binding, SIRT5 block)
CC(C)c1c(C(=O)N/N=C/c2cccc3ccccc23)nnn1-c1nonc1N	dFosB act inconclusive
Cc1cccc2c(=O)cc(C)n(Cc3ccccc3)c12	PvdQ inh 35 (no result: PglD inh)
Cc1ccccc1-c1ccc([C@@H]2[C@H](CO)N3CCCCN(C(=O)CN4CCOCC4)C[C@@H]23)cc1	none (no result: PvdQ inh, CDK5 inh, dFosB act)
Cc1cccc(NC(=O)CN2C(=O)S/C(=C\c3ccc(O)c([N+](=O)[O-])c3)C2=O)c1	FGF22 binding 44 (no result: PglD inh)
COc1ccc2cc(CN(Cc3ccco3)C(=S)NCC3CCCO3)c(=O)[nH]c2c1 (configuration not stated)	none (no result: PglD inh)
COC(=O)c1ccc2nc(-c3ccccc3)c(Cc3ccc(C)cc3)n2c1	none (no result: PglD inh, PvdQ inh, CDK5 inh, dFosB act)
COC(=O)c1ccc(=O)c2nc3/c(=C/O)c(O)cc(=O)c3[nH]c12	SIRT5 block 20
O=C(C[C@@H]1CC[C@@H]2[C@H](COC[C@H](O)CN2Cc2ccc3c(c2)OCO3)O1)Nc1ccc(-c2ccccc2)cc1	SIRT5 block 15.2 (no result: PvdQ inh, CDK5 inh, dFosB act)
Cc1c(C(=O)OCCOc2ccccc2)[nH]c2c1C(=O)CCC2	none (no result: FGF22 binding, SIRT5 block)
Cc1ccc(NC(=O)C2CCCN(S(=O)(=O)c3cccnc3)C2)c(C)c1 (configuration not stated)	FGF22 binding 44
Cn1cnc(CCNC(=O)C[C@@H]2CC[C@@H]3[C@H](COC[C@@H](O)CN3C(=O)Nc3ccc(F)cc3)O2)c1	none (no result: PvdQ inh, CDK5 inh, dFosB act)
Cc1nccn1-c1ccc(C(F)(F)F)cc1[N+](=O)[O-]	FGF22 binding 43 (no result: PglD inh)

From PubChem BioAssay
